Most compounds without a hit are left out; they make up all but 4.7% or so of the library.
D1 antag – Antagonist of Human D 1 Dopamine Receptor: qHTS; HEK293 TREx D1 cells, calcium flux, dopamine EC80; active compounds read low; activity change, negative = inhibition, % at 10 µM; actives 3.2% (n = 360,000); AID 504652, 2011; in the data active means activity change below about -30%; further: on the % scale 0 is the no-effect control and ±100 the full control effect
Target sequence (P21728 whole entry, looked up): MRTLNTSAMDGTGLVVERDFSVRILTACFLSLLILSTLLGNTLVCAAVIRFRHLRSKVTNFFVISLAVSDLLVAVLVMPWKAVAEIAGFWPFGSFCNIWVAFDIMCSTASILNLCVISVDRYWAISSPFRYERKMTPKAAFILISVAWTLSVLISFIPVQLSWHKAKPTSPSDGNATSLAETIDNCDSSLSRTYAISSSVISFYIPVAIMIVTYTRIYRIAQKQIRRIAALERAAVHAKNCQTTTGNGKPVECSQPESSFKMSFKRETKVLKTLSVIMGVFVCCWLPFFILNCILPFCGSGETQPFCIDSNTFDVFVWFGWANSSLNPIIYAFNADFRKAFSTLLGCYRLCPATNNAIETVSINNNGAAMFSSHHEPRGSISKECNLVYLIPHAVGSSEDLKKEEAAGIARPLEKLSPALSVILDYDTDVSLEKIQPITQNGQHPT
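After overnight tetracycline induction at 30 C, force-coupled D1 HEK293 cells took up a no-wash calcium dye at room temperature. Compounds were added and monitored 180 s, and the response to EC80 dopamine was then recorded.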
D1 ag – Allosteric Agonists of the Human D1 Dopamine Receptor: qHTS. D(1A) dopamine receptor (Homo sapiens), P21728. HEK293 T-REx D1 cells, calcium flux, agonist mode. activation, % at 2 µM. actives 1% (n = 360,000); further: 0% is about no effect
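Tetracycline-induced HEK293 TREx D1 cells, force-coupled to calcium signalling, were dye-loaded with a no-wash calcium kit. Compound was pin-added after a 10 s baseline. Fluorescence was read kinetically at 1 cycle/s for 180 s, with calcium rises flagged as agonism.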
D1 potentiator – Potentiators of Human D1 Dopamine Receptor: qHTS; actives 0.036% (n = 360,000); potentiation, % at 10 µM; D(1A) dopamine receptor (Homo sapiens), P21728; HEK293 TREx D1 cells, calcium flux, dopamine EC20 potentiation; in the data active means potentiation above about 30%; further: 0% is about no effect
TRHR ag – qHTS for Small Molecule Agonists and Allosteric Enhancers of Human TRH Receptor: Primary Screen for Agonists | TRHR cells, calcium flux fluo-8, FDSS agonist mode | Thyrotropin-releasing hormone receptor (Homo sapiens), P34981 | actives 0.18% (n = 360,000) | activation, % at 2 µM; further: 0% is about no effect
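TRHR-expressing cells loaded with fluo-8 calcium dye; 23 nL library compound pin-transferred, kinetic FDSS fluorescence (Ex 480/Em 530) recorded about 180 s for agonist-induced calcium release, before a 10 nM TRH EC20 addition for potentiator mode.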
TRHR enhancer – qHTS for Small Molecule Agonists and Allosteric Enhancers of Human TRH Receptor: Primary Screen for Enhancers; Thyrotropin-releasing hormone receptor (Homo sapiens), P34981; TRHR cells, fluo-8 calcium fluorescence, EC20 TRH enhancement; enhancement, % at 2 µM; actives 0.66% (n = 360,000); in the data active means enhancement above about 30%; further: 0% is about no effect
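Enhancer read-out: after compound pinning and an initial kinetic agonist-mode read, an EC20 of TRH (10 nM final) was injected and fluo-8 calcium signal (Ex 480/Em 530) followed at 1 s/cycle for 100 cycles in TRHR-expressing cells.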
Active calls of the source: *; x = no result shown. Unless noted, no stated cut-off is given here; in the data, active means activation above about 30%; inactive means the rest.

SMILES	D1 antag	D1 ag	D1 potentiator	TRHR ag	TRHR enhancer
Cc1ccc(N2CCN(S(=O)(=O)N3CCOCC3)CC2)cc1C	-31*	1	2	0	4
CC(C)C[C@H](NC(=O)Nc1cccc(Cl)c1)C(=O)O	-7	3	-3	0	-8
O=C(Nc1ccc(Cl)cc1)c1cncs1	-47*	1	-7	-1	1
CCOc1ccc(N/C(SCc2cccc([N+](=O)[O-])c2)=C(/C#N)C(N)=O)cc1	-14	1	-6	-1	1
COCCNC(=O)CCc1nnc2ccc(N3CCC(C)CC3)nn12	3	1	-4	0	31*
Cc1cccc(NC(=O)c2sc3nc(-c4ccccc4)cn3c2C)n1	-15	11	-2	5	-3
CCN1CCc2c(sc(NC(=O)c3ccc(S(=O)(=O)N(CC)c4ccccc4)cc3)c2C(N)=O)C1	-20	148*	-4	74*	15
COc1ccc(Cl)cc1NC(=O)c1[nH]nc(OC)c1[N+](=O)[O-]	7	3	0	0	6
CC1(c2ccc(OC(F)F)cc2)NC(=O)N(CC(=O)Nc2ccc(OC(F)F)cc2)C1=O (stereo unspecified)	-43*	50*	-4	7	-9
Cc1ccc(C(c2nnnn2C2CCCCC2)N2CCc3ccccc32)cc1 (stereo unspecified)	-34*	3	-8	-1	5
Cc1ccccc1Nc1c(-c2ccc(N3CCOCC3)cc2)nc2ccc(Cl)cn12	7	2	-1	0	4
CN1CCN(CCCNC(=O)c2cc3c(=O)n(C)c4ccccc4c3s2)CC1	-4	0	-6	0	2
COc1cc(CN2CCc3nc(N4CCN(c5ccccn5)CC4)ncc3C2)cc(OC)c1OC	-31*	8	0	0	-1
Cc1ccccc1-c1nnc(-c2ccc(Cl)cc2)o1	1	10	5	0	8
O=C(c1ccc2c(c1)N(Cc1cccc(Cl)c1)C(=O)c1ccccc1S2(=O)=O)N1CCC(Cc2ccccc2)CC1	-34*	5	-3	1	-1
FC(F)(F)c1cc(C(F)(F)F)c2ccc(N3CCOCC3)nc2n1	-2	0	-6	-1	9
Cc1ccc(NC(=O)c2ccn(C)n2)c(Br)c1	-5	1	0	1	2
CSc1oc(-c2ccccc2)nc1S(=O)(=O)c1ccc(C)cc1	-35*	4	-7	1	-2
COc1ccc(OC)c(CCNC(=O)c2c(C)oc3ncn(CC(C)C)c(=O)c23)c1	-12	2	-3	-1	-7
CCCNC(=O)c1[nH]c(C)c(C(=O)OCC)c1C	-40*	2	-8	0	-10
O=C(NCCc1ccc(Cl)cc1)c1ccc(Cn2c(=O)[nH]c3ccccc3c2=O)cc1	10	0	-3	0	7
CCc1ccc(C2=NN(CCC(=O)NCCc3ccc(Cl)cc3)C(=O)CC2)cc1	3	2	-2	0	-3
Nc1nnnn1/N=C/c1cc(Cl)cc(Cl)c1O	-4	126*	2	25	3
Cc1ccc(NC(=O)c2ccc(C)c(S(=O)(=O)N3CCCCCC3)c2)cc1	2	8	-5	1	-6
CCN(Cc1ccccc1)C(=O)Cn1cc(S(=O)(=O)Cc2cccc(Cl)c2)c2ccccc21	-14	4	-1	1	-6
SMILES	D1 antag	D1 ag	D1 potentiator	TRHR ag	TRHR enhancer
Fc1ccccc1Nc1c2c(nc3ccccc13)CCC2	-34*	3	-5	-2	16
COc1cccc(NC(=O)COc2ccc(Br)c(C)c2)c1	-37*	2	-5	0	20
O=C(COC(=O)c1ccc(O)cc1)NC1CCCC1	0	3	4	0	28
Cc1ccccc1C(=O)NNC(=S)NC(=O)c1ccc(Cl)cc1Cl	-52*	158*	16	45*	-5
O=C(CC1=NCCNC(c2ccccc2)C1)c1ccccc1O (stereo unspecified)	-41*	3	-9	-1	-11
O=C(Nc1ccc(Cl)cc1Cl)c1cc2ccccc2o1	25	8	-1	0	-3
COc1ccc(NC(=O)CSCC(=O)N2CCN(C(=O)c3ccco3)CC2)cc1	-63*	3	x	0	0
O=C(Cc1ccccc1)Nc1ccc(NC(=O)c2cccs2)cc1Cl	-31*	7	-2	0	5
Cn1c(=O)c2[nH]c(N3CCN(c4ccccc4)CC3)nc2n(C)c1=O	x	15	-10	0	6
O=C1C(=O)N(C2CCN(C(=O)c3ccccc3Cl)CC2)CCN1Cc1ccc(F)cc1	8	2	-3	1	-1
Cc1ccc(NC(=O)CN2C(=O)c3cccnc3Sc3ccccc32)cc1C	-10	-1	-5	-1	33*
O=C(COc1ccccc1)Nc1ccc2nc(SCCOc3ccccc3)sc2c1	-31*	7	3	2	-1
CC(=O)c1cccc(Nc2cc(C)nc3c(C)cccc23)c1	-66*	0	-5	-4	8
O=C(O)c1ccc(Nc2ncnc3c2cnn3Cc2ccccc2)cc1	-46*	6	-1	0	3
CCNC(C(=O)c1c[nH]c2c(CC)cccc12)c1ccccc1 (stereo unspecified)	-11	63*	-6	-1	3
CC(=O)c1cccc(NC(=O)c2ccc3nc(C(C)C)oc3c2)c1	13	2	0	1	2
O=C(CN1CC(=O)Nc2ccccc21)Nc1ccc(F)c(F)c1	-39*	1	-15	-2	9
CCOC(=O)c1cnn(-c2ccccc2)c1-n1cccc1C(=O)C(=O)Nc1ccc(F)cc1	-85*	7	-6	2	1
COCCCNC(=O)CCc1c(C)nc2nc(-c3cc(OC)cc(OC)c3)nn2c1C	-31*	1	-2	0	22
O=C(c1cc(-c2cccs2)on1)N1CCN(c2ccc(F)cc2)CC1	-17	1	-7	0	-6
COc1ccc2[nH]cc(CCNC(=O)Nc3cccc(F)c3)c2c1	-22	20	-3	3	2
COc1ccccc1N1CCN(C(=O)c2cccc(S(=O)(=O)N3CCCCCC3)c2)CC1	-42*	3	-5	0	0
Cc1ccc(NC(=O)c2ccccc2NS(=O)(=O)c2ccc(F)cc2)cc1S(=O)(=O)N1CCCCC1	-28	28	-4	2	-9

Bioassay records from PubChem.
